Screens: PubChem, University of Kansas High Throughput Screening Laboratory
The sample as a whole holds a higher share of hits than the screen did.
mHTT CaM bind – disrupts binding of mutant huntingtin to calmodulin. inhibition, % at 15 µM. AlphaScreen His-mHTT/GST-CaM binding, luminescence. 190,000 compounds, 3.6% hits;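 note: 0% = both proteins with DMSO and 100% = one protein alone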
Pf apPOL inh – Pf-apPOL DNA polymerase inhibition; Recombinant Pf-apPOL, molecular beacon fluorescence, 1.5 h; inhibition, % at 10 µM; 210,000 compounds, 0.25% hits; AID 1794808
Starred values were filed as active, the others as inactive; i = inactive; x = not tested or not shown; ! = not active in a repeat. Cut-off read from the data, not from the text of the source: active = inhibition above about 50%; inactive = the rest.

SMILES	mHTT CaM bind	Pf apPOL inh
Cn1c(SCC(=O)c2ccccc2)nnc1-c1ccc(NC(=O)c2ccccc2Cl)cc1	16	-5
Cc1ccc(CN2CCc3nc(N4CCC(C)CC4)ncc3C2)cc1C	72*	2
O=S(=O)(Nc1ccc(NS(=O)(=O)c2ccc(F)cc2)cc1)c1ccc(F)cc1	4	-2
COc1cccc(-c2nc(C3CCN(C(=O)c4cccc(C(F)(F)F)c4)CC3)no2)c1	33	-2
CC1=CC(=O)C=C(C)C1=NS(=O)(=O)c1ccccc1	5	5
COc1ccc(Cl)c2c1NC(c1ccc(F)cc1)C1CC=CC21 (configuration not stated)	50*	6
COc1ccc(C(=O)CC2(O)C(=O)Nc3ccccc32)cc1[N+](=O)[O-] (configuration not stated)	-5	-15
CCn1cc(Cl)c(C(=O)N2CCC3(C2)NCc2ccccc2NC3=NC2CCCC2)n1 (configuration not stated)	12	-1
CNC(=O)N1CCCC(c2cccc(C(=O)N3CCN(c4cccc(Cl)c4)CC3)c2)C1 (configuration not stated)	98*	-7
CC(=O)Nc1nonc1N1C(=N)S/C(=C\c2ccc(-c3ccc(F)cc3)o2)C1=O	62*	-3
COc1ccc(N2CC(c3nnc(NC(=O)c4ccc(C(F)(F)F)cc4)o3)CC2=O)cc1 (configuration not stated)	-6	-3
CCOc1ccc(N2COc3cc4c(cc3C2)OCO4)cc1	8	-14
COc1ccc(C=C2Oc3cc(C)c(CN4CCN(C)CC4)c(O)c3C2=O)cc1	79*	13
CCN(CCCNC(=O)c1noc2c1CCCCC2)c1ccccc1	30	1
COc1ccc(CN2CC[C@H]3C=CC[C@@H](C(=O)Nc4ccc(Cl)c(C(F)(F)F)c4)[C@H]3C2=O)cc1OC	56*	-7
CN(C)c1ccc(C(=O)Nc2nnc(-c3ccc(Br)cc3)o2)cc1	60*	-30
CC(C)NC(=O)c1ccc(OCC2CCCN(C(=O)Cc3ccccc3Cl)C2)cc1 (configuration not stated)	-9	-3
C=CCOc1ccc(/C=c2\sc3nc(-c4cccs4)nn3c2=O)cc1OC	5	5
COc1ccc(S(=O)(=O)NCc2ccc3c(c2)OCO3)cc1OC	4	-3
Cc1ccc(OCC(=O)N2CCCC2c2nc(-c3cccc(C)c3)no2)cc1 (configuration not stated)	80*	0
COc1ccc(NC(=O)c2nc3nc(-c4ccccc4)cc(C(F)(F)F)n3n2)cc1OC	49	0
COC(=O)C1=CN(CC2CCCO2)C=C(C(=O)OC)C1c1cccs1 (configuration not stated)	-18	x
CC(N=Cc1cccc([N+](=O)[O-])c1O)c1ccccc1 (configuration not stated)	2	-2
COc1ccc(NCc2ccc(Cl)cc2Cl)cc1OC	45	-4
Cc1cc(C)cc(N=C2NC(=O)/C(=C/c3ccccc3)S2)c1	7	1
SMILES	mHTT CaM bind	Pf apPOL inh
CN(C)CCCNC(=O)c1ccc(/C=N/O)[n+](C)c1	i	1
COc1ccc(-c2ccc(CN3C(CC(C)C)C(=O)N(Cc4cn(CCC5OCCO5)nn4)CCS3(=O)=O)cc2)cc1OC (configuration not stated)	21	-8
NC(=S)NN=Cc1ccccc1	x	-10
O=C(c1ccsc1)N1CCN(c2nnc3ccc(Cl)cn23)CC1	2	1
O=C(C1CCN(c2nc3ccc(-c4ccsc4)nc3s2)CC1)N1CCCC1	12	-3
CC(C)c1nc2c(c(=O)n1CC(=O)NCc1ccccc1F)CN(Cc1ccccc1)CC2	-3	4
COC(=O)c1cccc(NC(=O)C2CCCN(c3nnc4c(Cl)cccn34)C2)c1 (configuration not stated)	16	1
COc1ccc(NC(=O)c2c(NCc3ccccn3)sc3c2CCC3)cc1	59*	-17
CCCC(=O)Nc1cnc(-c2ccccc2)nc1	0	4
Cc1ccc(C2NC(C(=O)O)CS2)cc1[N+](=O)[O-] (configuration not stated)	-3	-5
O=C(COc1ccccc1Br)Nc1ccc(S(=O)(=O)Nc2nccs2)cc1	1	-7
O=C1c2ccccc2C(=O)c2c1ccc(C(=O)N1CCC3(CC1)OCCO3)c2NCCO	41	1
N=C1S/C(=C\c2ccc(-c3cccc(Cl)c3)o2)C(=O)N1c1nccs1	57*	-9
COc1ccccc1NC(=O)N1CCCC2(C1)Nc1ccccc1NC2=NC(C)(C)C (configuration not stated)	67*	-4
O=[N+]([O-])c1ccc(Cl)c(Nc2nc3nonc3nc2Nc2cc([N+](=O)[O-])ccc2Cl)c1	98*	x
Cc1ccc(OCC(=O)Nc2nnc(C3CC(=O)N(c4ccc(Cl)cc4)C3)o2)cc1 (configuration not stated)	-3	-4
c1ccc(-c2n[nH]c(C3CCCN3Cc3ccco3)n2)cc1 (configuration not stated)	33	3
CCc1ccc(C=C2Oc3cc(OS(C)(=O)=O)ccc3C2=O)cc1	1	-5
CC(=O)Nc1ccc(NC(=O)C2CC(=O)NC(=N)S2)cc1 (configuration not stated)	-2	-1
Cc1cccc(C2CC(c3ccc(Br)cc3)Nc3ncnn32)c1 (configuration not stated)	41	-8
O=C1c2ccccc2NC(c2cc3c(cc2[N+](=O)[O-])OCO3)N1c1ccccc1 (configuration not stated)	90*!	-1
CCC1(C)N=C(c2ccc3c(c2)OCO3)CC(c2ccccc2O)N1 (configuration not stated)	83*	-5
O=C1Nc2ccc(Br)cc2C1(O)Cc1ccccn1 (configuration not stated)	6	-8
